# Bioassay records (PubChem BioAssay)
# A selection: hits, their analogues and other compounds. The true share with any hit is near 18%.
# TDP1 cell noCPT: qHTS for Inhibitors of human tyrosyl-DNA phosphodiesterase 1 (TDP1): qHTS in cells in absence of CPT; DT40 Tdp1-/- hTDP1 cells, no CPT, ATP luminescence, 48 h; Potency, µM (highest dose often 46.2 µM), actives largely listed as inhibitors; 420,000 tested, 15% active; note: nearly all actives have a fitted effect of over 55% in size
#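 Compound effects on proliferation are scored in DT40 Tdp1-/-;hTDP1 cells in the absence of CPT. ATP levels (CellTiter-Glo luminescence) are recorded after a ≥48 hr, 37 °C incubation.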
# TDP1 block: qHTS Assay for Inhibitors of Tyrosyl-DNA Phosphodiesterase (TDP1); Tyrosyl-DNA phosphodiesterase 1 (Homo sapiens), Q9NUW8; recombinant TDP1, AlphaScreen DNA substrate cleavage; Potency, µM (titrated, usually from 130 µM), usual class: inhibitors; 350,000 tested, 0.28% active; AID 485290, 2010; note: nearly all actives have a fitted effect of over 40% in size
# Target sequence (Q9NUW8 whole entry, looked up): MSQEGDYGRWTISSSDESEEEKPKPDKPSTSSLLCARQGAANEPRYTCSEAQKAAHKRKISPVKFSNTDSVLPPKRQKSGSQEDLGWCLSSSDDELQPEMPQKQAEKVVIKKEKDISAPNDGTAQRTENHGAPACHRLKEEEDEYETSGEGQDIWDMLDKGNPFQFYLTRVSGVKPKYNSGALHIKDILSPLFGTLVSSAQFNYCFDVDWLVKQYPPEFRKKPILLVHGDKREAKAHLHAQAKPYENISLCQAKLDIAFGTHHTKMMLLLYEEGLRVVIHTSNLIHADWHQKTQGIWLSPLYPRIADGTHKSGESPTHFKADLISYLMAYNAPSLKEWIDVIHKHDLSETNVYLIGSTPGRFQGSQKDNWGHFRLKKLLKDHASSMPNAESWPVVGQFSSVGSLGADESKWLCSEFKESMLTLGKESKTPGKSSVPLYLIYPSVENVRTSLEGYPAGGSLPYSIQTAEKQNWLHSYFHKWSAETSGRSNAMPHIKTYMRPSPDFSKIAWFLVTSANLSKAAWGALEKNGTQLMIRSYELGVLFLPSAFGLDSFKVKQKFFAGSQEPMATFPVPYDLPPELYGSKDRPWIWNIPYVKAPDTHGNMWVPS
#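 Tdp1 1 nM final; 15 min RT w/ cpd; substrate 15 nM, 5 min; beads 10 ug/ml, 10 min; AlphaScreen read. Neg ctrl: no enzyme.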
# IL1B secr inh: qHTS for Inhibitors of Inflammasome Signaling: IL-1-beta AlphaLISA Primary Screen. THP-1 LPS/ATP IL-1B secretion, AlphaLISA, 16 h; stronger effect = lower value. activity change, % at 57.5 µM. 360,000 tested, 4.7% active; in the data active = activity change below about -50%; inconclusive = mostly about -30% to -49%
#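 THP-1 cells pretreated 1 hr with compounds (up to 57.5 uM final), then stimulated with LPS (250 ng/mL final) plus ATP (1.25 mM final); secreted IL-1B measured by AlphaLISA after 16 hr, decreased signal indicating inhibition.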
# TGFb inhibitor: qHTS for Inhibitors of TGF-b; HepG2 CAGA-GFP TGF-b/SMAD3 reporter, GFP fluorescence, 18 h; TGF-beta stimulated, 500 pg/mL final; Potency, µM (series often up to 46.1 µM), actives largely listed as inhibitors; 410,000 tested, 1.2% active; note: nearly all actives have a fitted effect of over 65% in size
#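 HEPG2 CAGA-GFP cells (1000/well, DMEM with 1% FBS) were pre-incubated 2 h at 37 degrees C, given compound by pin tool, then stimulated with TGF-beta at 500 pg/mL final for 18 h before per-cell GFP fluorescence imaging.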
# TDP1 cell CPT: qHTS for Inhibitors of human tyrosyl-DNA phosphodiesterase 1 (TDP1): qHTS in cells in presence of CPT; chicken DT40 Tdp1-/-;hTDP1 cells + 20 nM CPT, ATP luminescence, 48 h; Potency, µM (titrated, usually from 46.2 µM), hits mostly inhibitors; 420,000 tested, 12% active; AID 686979, 2013; note: nearly all actives have a fitted effect of over 55% in size
#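 Chicken DT40 Tdp1-/- cells stably complemented with human TDP1 were seeded at 400 cells/well in medium containing 20 nM camptothecin, exposed to pin-transferred compounds, and grown at 37 °C for at least 48 hr. Viability was read as ATP luminescence.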
# HepG2 viability: qHTS for Inhibitors of TGF-b: Cytotox Counterscreen. AID 588856, 2011. 410,000 tested, 0.76% active. Potency, µM (series often up to 46.1 µM), most hits filed as cytotoxic. HepG2 CAGA-GFP viability, ATP luminescence, 18 h
#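 HepG2 CAGA-GFP cells (1000/well, DMEM with 1% FBS) received compound, then TGF-beta at 500 pg/mL final, and were incubated 18 hours at 37 degrees C. Viability was read by CellTiter-Glo luminescence. Media-only wells were set as complete cell-killing and DMSO as no toxicity.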
# Hits are given with their value; . = inactive; ? = inconclusive; / = no result shown; [ ] = remark or other dose. Unless noted, calls come from the whole dose curve; as a rule, active = well fitted curve in the direction sought with a large enough effect; inconclusive = small, poorly fitted or top-dose-only effect, or another doubt; inactive = no such curve, though single readings can be large; an effect the other way counts as inactive or inconclusive.
SMILES,TDP1 cell noCPT,TDP1 block,IL1B secr inh,TGFb inhibitor,TDP1 cell CPT,HepG2 viability
CCN1C(=O)[C@@H]2[C@@H](c3ccc(-c4ccc(C(C)=O)cc4)cc3)N3CCCC[C@@]3(C(=O)OC)[C@@H]2C1=O,18.4µM,.,.,?,16.4µM,.
COC(=O)c1ccccc1NC(=O)c1nc(-c2ccc(C)cc2)n2c1CCCCC2,/,.,/,.,/,.
Cc1ccc(N2C(=O)N3[C@H](c4ccc(F)cc4)[C@@H]4C(=O)N(C5CCCCC5)C(=O)[C@@H]4[C@]3(C)C2=O)cc1,.,/,.,.,.,.
Nc1nc(N)c2nc(-c3ccccc3)c(N)nc2n1,2.1µM,.,.,.,15µM,.
CN(Cc1ccccc1)C(=O)COC(=O)C12CC3CC(CC(Br)(C3)C1)C2,?,.,.,.,26µM,.
Cc1c(-c2ccc(Cl)cc2)c(=O)oc2ccc(OC(=O)N3CCOCC3)cc12,21µM,.,/,?,?,.
COc1cccc(C#CC2=CC(=O)C[C@H](c3ccc(F)cc3)C2)c1,8.2µM,/,-93,?,13µM,.
COC(CNc1ncnc2sc(-c3ccccc3)cc12)OC,?,/,?,.,?,.
O=C(Nc1cc(S(=O)(=O)N2CCCCCC2)ccc1OCC(F)(F)F)C1CCC1,.,.,.,.,.,.
Cc1cccc(OCC(=O)NCC(=O)N=Nc2c(O)[nH]c3ccc([N+](=O)[O-])cc23)c1,.,.,.,.,.,.
Nc1cc(N)c2c(c1)C(=O)c1ccccc1-2,?,/,?,.,.,.
Cc1ccc(NC(=S)NCc2ccc(F)cc2)cc1,26µM,/,.,.,?,.
CCC(CO)Nc1nc(CN2CCCCC2)nc2scc(-c3ccccc3)c12 (stereo not given),?,.,?,.,?,.
CC(=O)Nc1cccc(OCC(=O)NC(C)c2ccc3ccccc3c2)c1 (stereo not given),?,/,.,.,.,.
O=C(CN(c1ccc(Br)cc1)S(=O)(=O)c1ccc(Cl)c([N+](=O)[O-])c1)NCC1CCCO1 (stereo not given),?,/,-98,?,16µM,.
O=C(OCCF)N1CCN(/[N+]([O-])=N/Oc2ccc([N+](=O)[O-])cc2[N+](=O)[O-])CC1,/,/,/,8.9µM,/,20µM
COc1ccccc1C(=O)OCc1ccc2sc(C)nc2c1,?,.,.,.,.,.
COc1ccc(-c2ccc3sc4ccccc4c(=O)c3c2)cn1,.,/,.,?,.,.
Cc1ccsc1C(=O)OC(C)C(=O)Nc1ccc(Cl)cn1 (stereo not given),25.9µM,.,.,.,?,.
CSCC[C@H](NC(=O)[C@H](Cc1ccccc1)NC(=O)[C@H](Cc1cnc[nH]1)NC(=O)CNC(=O)[C@@H](NC(=O)[C@H](C)NC(=O)[C@H](Cc1c[nH]c2ccccc12)NC(=O)[C@H](CCC(N)=O)NC(=O)[C@@H]1CCCN1C(=O)[C@@H](NC(=O)[C@@H]1CCC(=O)N1)C(C)C)C(C)C)C(N)=O,/,.,/,/,/,/
CS(=O)(=O)c1ccc(C(=O)N(Cc2ccccc2)c2ccccc2)cc1,?,.,.,.,?,.
Cc1ccc(CSCc2nc3ccccc3[nH]2)cc1,20.6µM,.,-98.5,.,29.1µM,.
Cc1ccc(NS(=O)(=O)c2ccc(-c3cc(C)no3)cc2)c(Br)c1,8.2µM,.,/,?,11.6µM,.
CC(C)(C)c1cc(C(=O)NNc2ccc(OC(F)(F)F)cc2)n(Cc2ccccc2)n1,?,.,/,?,.,.
N#CC1(NC(=O)CSc2nnc(Nc3ccccc3F)s2)CCCC1,.,.,.,.,.,.
COc1cccc(S(=O)(=O)NCc2ccc(C(=O)N3CCN(c4ccccc4)CC3)cc2)c1,16µM,.,.,.,16µM,.
CCOC(=O)C1(CC2CCCCO2)CCN(Cc2cn[nH]c2-c2cccc(F)c2)CC1 (stereo not given),10µM,.,.,?,16µM,.
Cc1cc(=O)[nH]c2c(C)c(N)ccc12,.,.,.,.,.,.
COc1cc(C(=O)Nc2ccccc2NC(=O)c2cc(OC)c(OC)c(OC)c2)cc(OC)c1OC,.,/,.,.,.,.
